# Reference: PubChem BioAssay (NCATS)
# Records with an inconclusive call do not appear. Where a call stands in place of a potency, no number is given. Active and inactive are the calls of the source. Calls come from the whole dose curve; as a rule, active = well fitted inhibition curve with a large enough effect; inconclusive = small, poorly fitted or top-dose-only effect; inactive = flat fitted curve, though single readings scatter.
# Target: Lysine-specific demethylase 5B (Homo sapiens) (UniProt Q9UGL1)
# Test: Optimization screen for KDM5B Histone Demethylases FDH coupled qHTS against the LOPAC library (AID 1347166)
# Conditions: KDM5B demethylation, FDH-coupled NADH fluorescence (FDH is formaldehyde dehydrogenase); series mostly up to 57.5 µM
# Excerpt: Assay Submitter (PI): Qin Yan, Ph.D. (Yale University) and Xiaodong Cheng, Ph.D. (MD Anderson)
# This project was funded as part of the NCI NEXT Program and Chemical Biology Consortium (CBC)
# The histone demethylases, KDM5A and KDM5B catalyze the demethylation of lysine 4 on histone H3 (H3K4me3/2). They
# are overexpressed in a variety of cancers and have been implicated in cancer cell growth, metastasis, drug resistance, and tumor growth. KDM5A is amplified and overexpressed in breast and gastric cancer; and is translocated in leukemia. While KDM5B is highly expressed in human mammary tumors and breast cancer cell lines, but not in normal adult breast tissue. Moreover, knockdown of KDM5B leads to upregulation of tumor suppressor genes, including BRCA1. The goal of this project is to employ qHTS to identify selective small molecule inhibitors of KDM5A/B demethylase activity to better understand the role of KDM5 in cancer and to develop novel therapies.
# We employed an FDH-coupled assay previously reported by Sakurai et al. to monitor in vitro KDM5 demethylase activity. Compounds showing dose response inhibition are re-acquired, validated, and tested for non-specific interference with the formaldehyde dehydrogenase (FDH) counterscreen. True inhibitors are validated using an AlphaLisa secondary screen, which employs an H3K4(me2-1)-specific antibody to monitor demethylation of a biotin-tagged H3K4(me3) peptide substrate. Inhibitors are profiled against KDM4A and KDM6A AlphaLisa counterscreens to determine level of demethylase specificity; and against the TruHits counterscreen to eliminate non-specific inhibitory activity on the AlphaLISA detection method. Selective inhibitors identified from the primary and secondary screening are tested in cells using immunofluorescence to monitor global H3K4 tri-methylation as a measure of KDM5A/B inhibition. This assay is run against the NCGC Lopac collection of about 1,200 compounds to evaluate its amenability to quantitative High Throughput Screening (qHTS) platform.
# Early Translation Branch (ETB)
# National Center for Advancing Translational Sciences (NCATS), Rockville, MD
# National Institute of Health (NIH), Bethesda, Maryland
# [1] Sakurai, M et al. A miniaturized screen for inhibitors of Jumonji histone demethylases. Mol Biosyst. 2010 Feb;6(2):357-64. doi: 10.1039/b912993f. Epub 2009 Oct 8.
# 1536-well Black, solid bottom, medium binding assay plate is purchased from Greiner Bio-one. The enzymes (KDM5B) and substrate (H3K4me3/2) are provided by the principal investigators. The buffer for this assay is composed of 50mM HEPES at pH 7.5 with 0.01% Tween-20.
# FDH coupled qHTS protocol:
# Three microliter enzyme mix (buffer + 200nM KDM5BDeltaAP final concentration) is dispensed into the assay plate using the BioRAPTR Flying Reagent Dispenser (FRD; Beckton-Dickenson). Compound (at various final concentration) and control solution is pin transferred to the assay plate using the Kalypsys 1536-pin tool apparatus. The assay plate is incubated for 10 min at room temperature followed by addition of 1uL substrate mix (buffer + 100uM ascorbic acid, 50uM ferrous ammonium sulfate, 12.5uM H3K4Me3, 25uM a-ketoglutarate, 0.25 mM NAD+, 0.25 U/mL formaldehyde dehydrogenase using the FRD yielding a total reaction volume of 4 uL. Initial fluorescence (Read1) is detected using the PerkinElmer ViewLux plate reader equipped with 340 nm excitation and 450 nm emission filters. The final fluorescence (Read2) signal is obtained after 30 min of room temperature incubation. Delta RFU is calculated (Read2 - Read1) and is used to generated dose response curves
# Chain of Lysine-specific demethylase 5B (Homo sapiens) (Q9UGL1 whole entry, looked up): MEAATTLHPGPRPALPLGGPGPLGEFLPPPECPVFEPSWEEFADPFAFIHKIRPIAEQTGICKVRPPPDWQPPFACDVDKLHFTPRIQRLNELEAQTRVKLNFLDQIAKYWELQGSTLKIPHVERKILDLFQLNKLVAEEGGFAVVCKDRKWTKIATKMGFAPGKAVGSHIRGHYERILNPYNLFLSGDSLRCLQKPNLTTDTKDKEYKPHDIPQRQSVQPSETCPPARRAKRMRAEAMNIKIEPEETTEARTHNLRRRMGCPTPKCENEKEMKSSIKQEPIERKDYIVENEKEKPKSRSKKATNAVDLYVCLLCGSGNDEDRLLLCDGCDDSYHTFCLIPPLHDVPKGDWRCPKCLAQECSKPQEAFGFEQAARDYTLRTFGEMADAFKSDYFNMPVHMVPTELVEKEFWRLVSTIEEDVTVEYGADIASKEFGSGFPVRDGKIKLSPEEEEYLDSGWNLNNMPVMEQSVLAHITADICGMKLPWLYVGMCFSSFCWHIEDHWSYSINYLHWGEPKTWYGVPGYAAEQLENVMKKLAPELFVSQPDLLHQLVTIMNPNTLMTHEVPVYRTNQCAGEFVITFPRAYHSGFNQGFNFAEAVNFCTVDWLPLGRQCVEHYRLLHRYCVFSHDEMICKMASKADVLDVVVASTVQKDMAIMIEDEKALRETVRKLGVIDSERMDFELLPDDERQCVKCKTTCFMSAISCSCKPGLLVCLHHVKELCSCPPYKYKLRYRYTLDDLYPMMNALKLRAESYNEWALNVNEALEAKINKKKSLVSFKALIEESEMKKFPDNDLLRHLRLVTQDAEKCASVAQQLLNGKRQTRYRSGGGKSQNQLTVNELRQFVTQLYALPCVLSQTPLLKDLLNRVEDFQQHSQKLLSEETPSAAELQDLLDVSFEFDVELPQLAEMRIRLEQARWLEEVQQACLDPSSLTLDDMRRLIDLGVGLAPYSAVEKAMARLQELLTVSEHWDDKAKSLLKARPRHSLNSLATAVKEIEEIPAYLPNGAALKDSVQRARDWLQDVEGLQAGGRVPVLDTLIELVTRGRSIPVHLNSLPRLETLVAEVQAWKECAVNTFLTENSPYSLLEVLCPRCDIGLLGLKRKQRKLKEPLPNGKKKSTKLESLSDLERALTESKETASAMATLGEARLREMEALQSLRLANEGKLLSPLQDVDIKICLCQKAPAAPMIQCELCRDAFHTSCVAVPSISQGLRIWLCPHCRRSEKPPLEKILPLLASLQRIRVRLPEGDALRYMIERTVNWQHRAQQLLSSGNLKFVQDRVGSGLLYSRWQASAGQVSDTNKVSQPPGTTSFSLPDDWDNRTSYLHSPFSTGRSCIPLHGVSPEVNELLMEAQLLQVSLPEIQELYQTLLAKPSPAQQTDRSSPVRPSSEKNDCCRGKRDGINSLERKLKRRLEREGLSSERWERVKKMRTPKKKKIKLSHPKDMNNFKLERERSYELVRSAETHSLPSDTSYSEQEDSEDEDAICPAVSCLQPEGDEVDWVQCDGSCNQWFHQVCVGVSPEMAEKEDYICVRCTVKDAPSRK
row,SMILES,Potency
1,O=C(CCCN1CCC(O)(c2cccc(C(F)(F)F)c2)CC1)c1ccc(F)cc1,inactive
2,CCN(CC)CCNC(=O)c1cc(S(C)(=O)=O)ccc1OC,inactive
3,OCCN1CCN(CC/C=C2/c3ccccc3Sc3ccc(C(F)(F)F)cc32)CC1,inactive
4,COc1cc2c(cc1OC)-c1cc(=Nc3c(C)cc(C)cc3C)n(C)c(=O)n1CC2,inactive
5,C[N+](C)(C)CCOC(N)=O,inactive
6,C[N+](C)(C)CCOC(=O)CCC(=O)OCC[N+](C)(C)C,inactive
7,NC(Cc1ccc(Cl)cc1)C(=O)O (stereo not given),inactive
8,CCCN(CCC)CCc1cccc2c1CC(=O)N2,inactive
9,CCCCCN(CCCCC)C(=O)C(CCC(=O)O)NC(=O)c1ccc(Cl)c(Cl)c1 (stereo not given),inactive
10,CC(C)NNC(=O)c1ccncc1,inactive
11,Cc1ccc(/C(=C\CN2CCCC2)c2ccccn2)cc1,inactive
12,CC(=O)[C@]1(O)Cc2c(O)c3c(c(O)c2[C@@H](O[C@H]2C[C@H](N)[C@H](O)[C@H](C)O2)C1)C(=O)c1ccccc1C3=O,inactive
13,COc1ccc(CCN(C)CCCC(C#N)(c2cc(OC)c(OC)c(OC)c2)C(C)C)cc1OC (stereo not given),inactive
14,OC(CCN1CCCCC1)(c1ccccc1)C1CCCCC1 (stereo not given),inactive
15,O=C(O)CN(CCN(CC(=O)O)CC(=O)O)CCN(CC(=O)O)CC(=O)O,inactive
16,CC(=O)Oc1cc(C(C)C)c(OCCN(C)C)cc1C,inactive
17,C[C@]12CC[C@@H]3c4ccc(O)cc4C[C@@H](CCCCCCCCCS(=O)CCCC(F)(F)C(F)(F)F)[C@H]3[C@@H]1CC[C@@H]2O (stereo not given in full),inactive
18,CN(C)CCN(Cc1cccs1)c1ccccn1,inactive
19,NC(N)=N/N=C/c1c(Cl)cccc1Cl,inactive
20,Cc1ccc(S(=O)(=O)NC(=O)NN2CCCCCC2)cc1,inactive

row,SMILES,Potency
1,COc1ccc(CN(CCN(C)C)c2ccccn2)cc1,inactive
2,CCN(Cc1ccncc1)C(=O)C(CO)c1ccccc1 (stereo not given),inactive
3,C(=C\c1ccccc1)/CN1CCN(C(c2ccccc2)c2ccccc2)CC1,inactive
4,CC(C)(Oc1ccc(CCNC(=O)c2ccc(Cl)cc2)cc1)C(=O)O,inactive
5,CC(=O)[C@@]1(O)CC[C@H]2[C@@H]3CCC4=CC(=O)CC[C@]4(C)[C@H]3CC[C@@]21C,inactive
6,CN(C)CCCN1c2ccccc2Sc2ccccc21,inactive
7,CN1C(=O)CC[C@H]1c1cccnc1,inactive
8,O=C(O)CP(=O)(O)O,inactive
9,CCN(CC)CCCN(c1ccccc1)C1Cc2ccccc2C1,inactive
10,CO[C@@]1(NC(=O)CSCC#N)C(=O)N2C(C(=O)O)=C(CSc3nnnn3C)CS[C@@H]21,inactive
11,CCNC(=O)N1CCN(CCCC(c2ccc(F)cc2)c2ccc(F)cc2)CC1,inactive
12,C[C@H](CS)C(=O)N1CCC[C@H]1C(=O)O,inactive
13,C[N+](C)(C)CCCCCCCCCC[N+](C)(C)C,inactive
14,CCO/C([O-])=N/c1c[n+](N2CCOCC2)no1,inactive
15,NC(=O)c1cn(Cc2c(F)cccc2F)nn1,inactive
16,CCN1CCc2nc(N)oc2CC1,inactive
17,CN1C[C@H](C(=O)N[C@]2(C)O[C@@]3(O)[C@@H]4CCCN4C(=O)[C@H](Cc4ccccc4)N3C2=O)C[C@@H]2c3cccc4[nH]cc(c34)C[C@H]21,inactive
18,Cc1nc2c([nH]1)c(=O)n(C)c(=O)n2Cc1ccco1,inactive
19,Cc1scc2c1N(C(=O)CN1CCN(C)CC1)c1ccccc1NC2=O,inactive
20,CN/C(=C\[N+](=O)[O-])NCCSCc1ccc(CN(C)C)o1,inactive
